Vif-APOBEC3G blk: Vif-A3G binding inhibition. Potency, µM (series often up to 46.1 µM), actives largely listed as inhibitors. HeLa A3G-eYFP + Vif (tagged APOBEC3G with the HIV-1 protein that degrades it), YFP fluorescence, overnight. 0.076% of 410,000 active; also: nearly all actives have a fitted effect of over 60% in size
Target sequence (Q9HC16 whole entry, looked up): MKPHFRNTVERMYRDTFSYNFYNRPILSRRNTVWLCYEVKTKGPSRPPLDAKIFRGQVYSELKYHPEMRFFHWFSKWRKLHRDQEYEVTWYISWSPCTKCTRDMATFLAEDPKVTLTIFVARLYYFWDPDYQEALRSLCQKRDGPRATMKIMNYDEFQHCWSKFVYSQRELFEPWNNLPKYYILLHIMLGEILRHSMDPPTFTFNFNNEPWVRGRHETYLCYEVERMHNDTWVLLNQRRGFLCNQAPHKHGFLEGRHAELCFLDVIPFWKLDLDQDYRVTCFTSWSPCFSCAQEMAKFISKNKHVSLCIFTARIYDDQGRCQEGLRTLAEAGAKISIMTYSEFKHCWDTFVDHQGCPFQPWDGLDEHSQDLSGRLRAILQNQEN
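Read-out is eYFP fluorescence (Ex 488/Em 500-530) from Vif-expressing HeLa A3G-eYFP cells; more signal means A3G escaped Vif-mediated degradation. Cells plated overnight, compound pinned in, incubated overnight at 37 deg C.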
Vif-A3F inh: inhibitors of Vif-A3F interaction; HeLa A3F-eYFP + Vif (tagged APOBEC3F with the HIV-1 protein that degrades it), YFP fluorescence increase; Potency, µM (highest dose often 46.1 µM); 0.2% of 390,000 active; also: nearly all actives have a fitted effect of over 65% in size
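HeLa cells stably expressing Vif plus C-terminally eYFP-tagged A3F were seeded, incubated overnight at 37 deg C, dosed with compound, incubated overnight again at 37 deg C. Yellow fluorescence (Ex 488/Em 500-530) reported blocked Vif-mediated A3F-eYFP degradation.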
Giardia killer: kills Giardia lamblia; Giardia lamblia trophozoite viability; activity change, % at 7.66 µM, hits read low; 0.15% of 340,000 active; AID 540267; in the data active = activity change below about -80%; inconclusive = between about -30% and that limit;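 also: parasites exposed to compound for two days anaerobically before the ATP read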
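Luminescence from cellular ATP indicates surviving trophozoites (100 cells/well) following 48 hrs anaerobic compound treatment at 37 deg C; signal develops 15-30 min at room temperature.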
IL1B secr inh: inflammasome signaling inhibition, IL-1 beta readout. activity change, % at 57.5 µM. THP-1 LPS/ATP IL-1B secretion, AlphaLISA, 16 h; hits give low values. 4.7% of 360,000 active. AID 743279; in the data active = activity change below about -50%; inconclusive = mostly about -30% to -49%
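THP-1 cells pretreated 1 hr with compounds (up to 57.5 uM final), then stimulated with LPS (250 ng/mL final) plus ATP (1.25 mM final); secreted IL-1B measured by AlphaLISA after 16 hr, decreased signal indicating inhibition.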
MCF10A rereplic: DNA re-replication induction in MCF 10a cells | MCF 10A DNA re-replication, Hoechst nuclear intensity, 48 h | Potency, µM (highest dose often 46.1 µM), most hits filed as activators | 2.9% of 350,000 active | AID 624296; also: nearly all actives have a fitted effect of over 50% in size
SW480 rereplic: inducers of DNA re-replication in SW480 colon cancer cells. SW480 DNA re-replication, Hoechst DNA content imaging, 48 h. Potency, µM (highest dose often 46.1 µM), usual class: activators. 1.8% of 340,000 active. AID 624297; also: nearly all actives have a fitted effect of over 55% in size
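Treated cells incubate 48 hr (37 C, 5% CO2), are stained 40 min with Hoechst, and nuclear fluorescence is enumerated; a rise in nuclei with high DNA signal marks re-replication.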
Large screens that a line does not name were inactive. Shown are actives, neighbours in structure and some others; about 6.9% of the full set was active somewhere. Unless noted, calls follow the shape of the dose curve; as a rule, active = well fitted curve in the direction sought with a large enough effect; inconclusive = small, poorly fitted or top-dose-only effect, or another doubt; inactive = no such curve, though single readings can be large; an effect the other way counts as inactive or inconclusive.

Fc1ccc(Nc2nc(Oc3ccccc3F)nc(N3CCCC3)n2)cc1	IL1B secr inh -52.6, MCF10A rereplic inconclusive
Cc1cc(N2CCN(c3ccc([N+](=O)[O-])c4cccnc34)CC2)c2ccccc2n1	Vif-APOBEC3G blk inconclusive, Vif-A3F inh 3.5µM, Giardia killer inconclusive, IL1B secr inh -94, MCF10A rereplic inconclusive
CCCCn1c(N)c(N(CCC(C)C)C(=O)Cc2ccc(S(=O)(=O)N3CCOCC3)s2)c(=O)[nH]c1=O	none
CCn1c(CN2CCCCC2)nc2cc(NC(=O)c3ccc([N+](=O)[O-])cc3)ccc21	none (no result: Giardia killer, IL1B secr inh, MCF10A rereplic, SW480 rereplic)
COc1cccc(-c2nc(CS(=O)(=O)CC(=O)NCCCN3CCOCC3)c(C)o2)c1	IL1B secr inh -77
O=C(N/N=C/c1ccc(Cl)cc1Cl)c1n[nH]c2c1CCCC2	Vif-APOBEC3G blk inconclusive, MCF10A rereplic inconclusive, SW480 rereplic inconclusive
Cc1cccc(-n2c(=O)c3c4c(sc3n3cnnc23)CCCC4)c1	none (no result: Giardia killer, IL1B secr inh, MCF10A rereplic, SW480 rereplic)
COc1ccc(CCNC(=O)C(=O)NCC(c2ccco2)S(=O)(=O)c2ccc(F)cc2)cc1 (configuration not stated)	none (no result: Giardia killer, IL1B secr inh, MCF10A rereplic, SW480 rereplic)
Cc1cc(Cl)ccc1NC(=O)CN(c1ccccc1Br)S(C)(=O)=O	none (no result: Giardia killer, IL1B secr inh, MCF10A rereplic, SW480 rereplic)
Cc1cc(-c2ccc(C(C)C)c(S(=O)(=O)N3CCN(c4ccccn4)CC3)c2)on1	MCF10A rereplic 4.11µM, SW480 rereplic inconclusive
Cc1cc(C)c2c3c(sc2n1)C(c1cccc(F)c1)C(C#N)=C(N)O3 (configuration not stated)	IL1B secr inh -79, MCF10A rereplic 8.2µM, SW480 rereplic 18µM
Cc1cccn2c(=O)c(/C=C(\C#N)C(=O)NC3CCS(=O)(=O)C3)c(N3CCC(C)CC3)nc12 (configuration not stated)	MCF10A rereplic 5.8µM, SW480 rereplic 8.2µM
N#C/C(=C\c1cccs1)C(=O)NCc1cccnc1	none
Clc1ccc2nc(CN3CCCCC3)cn2c1	none
CN(Cc1ccccc1)CC1CCCN(CCc2ccccc2F)C1 (configuration not stated)	MCF10A rereplic inconclusive
Cc1ccc(-c2cc(C(F)(F)F)n3nc(C(=O)Nc4sc5c(c4C#N)CCC(C)C5)cc3n2)cc1 (configuration not stated)	none (no result: Giardia killer, IL1B secr inh, MCF10A rereplic, SW480 rereplic)
CCCCC(O)(c1ccc(CC)cc1)C(CN1CCOCC1)c1ccccc1 (configuration not stated)	IL1B secr inh -54, MCF10A rereplic inconclusive, SW480 rereplic inconclusive
Cc1nn(-c2ccccc2)c(Cl)c1/C=C/C(=O)c1ccccc1	IL1B secr inh -95, MCF10A rereplic inconclusive, SW480 rereplic inconclusive
COc1ccc(OC)c(N(C(=O)c2ccco2)C(C(=O)NC2CCCC2)c2ccc(N3CCOCC3)cc2)c1 (configuration not stated)	none
O=C(NCCC1CCCCN1S(=O)(=O)c1cccs1)C(=O)Nc1ccc(F)cc1 (configuration not stated)	IL1B secr inh -63, MCF10A rereplic inconclusive, SW480 rereplic inconclusive
COc1cccc(NC2=Nc3cccc4cccc2c34)c1	none
Cn1c(=O)n(C)c2cc(NS(=O)(=O)c3ccc(C(C)(C)C)cc3)c(NCc3ccccc3)cc21	none (no result: Giardia killer, IL1B secr inh, MCF10A rereplic, SW480 rereplic)
Cc1nc2c(-c3ccccc3)c(C)[nH]n2c(=O)c1Cc1ccc(Br)cc1	none (no result: Giardia killer, IL1B secr inh, MCF10A rereplic, SW480 rereplic)
COc1ccc(Nc2nc(-c3c(C)nc4ncccn34)cs2)cc1	IL1B secr inh -60.9, SW480 rereplic inconclusive
CCOC(=O)[C@H]1[C@H]2COc3ccccc3[C@@H]2N2C(=O)c3cc(Cl)ccc3NC(=O)[C@@]12C	IL1B secr inh inconclusive, MCF10A rereplic inconclusive
Cc1ccc(C(=O)c2cn(Cc3ccccc3C)c3nc(C)ccc3c2=O)cc1	none (no result: Giardia killer, IL1B secr inh, MCF10A rereplic, SW480 rereplic)

Compound activity (PubChem BioAssay)
